# Columns and labels:
# Settings in all cases: concentration: 1 μM,replicates: in singlicate; n = 1
# [1] = test system: JAK1(JH2domain-pseudokinase)
# [2] = test system: JAK2(JH1domain-catalytic)
# [3] = test system: JAK3(JH1domain-catalytic)
# JNK1 = test system: T1, JNK1
# T1 construct: gene MAPK8
# JNK2 = test system: T2, JNK2
# T2 construct: gene MAPK9
# JNK3 = test system: T3, JNK3
# T3 construct: gene MAPK10
# KIT-autoinhibited = test system: KIT-autoinhibited
# KIT = test system: KIT
# LATS1 = test system: LATS1
# LATS2 = test system: LATS2
# LCK = test system: LCK
# LIMK1 = test system: LIMK1
# LIMK2 = test system: LIMK2
# LKB1 = test system: T4, LKB1
# T4 construct: gene STK11
# LOK = test system: T5, LOK
# T5 construct: gene STK10
# LRRK2 = test system: LRRK2
# LTK = test system: LTK
# LYN = test system: LYN
# LZK = test system: T6, LZK
# T6 construct: gene MAP3K13
# MAK = test system: MAK
# 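Note: KINOMEscan kinase panel screen.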
SMILES,%Inh [1],%Inh [2],%Inh [3],%Inh (JNK1),%Inh (JNK2),%Inh (JNK3),%Inh (KIT-autoinhibited),%Inh (KIT),%Inh (LATS1),%Inh (LATS2),%Inh (LCK),%Inh (LIMK1),%Inh (LIMK2),%Inh (LKB1),%Inh (LOK),%Inh (LRRK2),%Inh (LTK),%Inh (LYN),%Inh (LZK),%Inh (MAK)
C[C@@H](Oc1cc(-n2cnc3cc(-c4cnn(C)c4)ccc32)sc1C(N)=O)c1ccccc1Cl [GSK580432],0%,86%,96.9%,0%,31%,16%,0%,96.4%,0%,2%,94.8%,0%,0%,57%,99.9%,68%,25%,38%,0%,0%
O=C1NCCc2[nH]c(-c3ccncc3)cc21,26%,73%,87%,30%,24%,45%,0%,14%,23%,34%,9%,5%,2%,0%,6%,31%,0%,0%,2%,21%
COc1cc(Nc2nccc(N3CCC(NC(=O)c4cccc(C#N)c4)C3)n2)cc(OC)c1OC (centres unmarked) [GSK1379751],2%,98%,22%,30%,15%,33%,0%,43%,0%,0%,0%,92.6%,17%,0%,0%,0%,2%,0%,33%,7%
COC(=O)Nc1nc2cc(Oc3ccc(NC(=O)Nc4cc(C(F)(F)F)ccc4Cl)cc3)ccc2[nH]1.Cl [GW697465],0%,25%,0%,20%,61%,8%,0%,100%,100%,0%,98.9%,11%,0%,14%,99.7%,11%,36%,75%,44%,20%
Cl.Nc1n[nH]c2cc(-c3ccccn3)ccc12 [GSK2189892],14%,31%,0%,0%,0%,0%,0%,4%,0%,9%,12%,0%,0%,12%,0%,0%,0%,0%,0%,29%
Cn1ccc2ncnc(Oc3ccc(NC(=O)Nc4ccnc(C(F)(F)F)c4)c(Cl)c3)c21,1%,0%,2%,0%,0%,0%,22%,99.8%,11%,0%,0%,16%,0%,8%,94%,0%,100%,6%,7%,5%
OCCn1cc(-c2cnc3nnn(Cc4ccc5ncccc5c4)c3n2)cn1,10%,0%,0%,10%,0%,0%,0%,0%,0%,24%,0%,0%,0%,3%,18%,0%,8%,0%,0%,0%
N#Cc1cccc(C(=O)NC2CCN(c3ccnc(Nc4ccc(F)cc4)n3)C2)c1 (centres unmarked) [GSK1379708],0%,16%,0%,26%,34%,17%,0%,9%,0%,0%,22%,0%,0%,0%,0%,0%,0%,0%,0%,18%
Cn1ccc2ncnc(Oc3ccc(NC(=O)Nc4cnn(C(C)(C)C)c4)c(Cl)c3)c21,0%,11%,15%,2%,10%,0%,35%,99.8%,100%,2%,71%,1%,8%,9%,99.9%,0%,12%,71%,0%,0%
CC(C(=O)NC1CCN(c2ccnc(Nc3ccc(F)cc3)n2)C1)c1ccc(Cl)cc1 (centres unmarked) [GSK1379713],0%,7%,0%,2%,0%,0%,0%,10%,0%,0%,22%,0%,0%,0%,0%,14%,0%,0%,0%,12%
